# In PubChem BioAssay (NCATS):
# Records with an inconclusive call do not appear. A call without a number means that no potency is given here. Calls of active or inactive are those of the source. The call rests on the fitted dose curve; in most records, active means well fitted inhibition curve with a large enough effect; inconclusive means small, poorly fitted or top-dose-only effect; inactive means flat fitted curve, though single readings scatter.
# Target: Calcium and integrin-binding protein 1 (Homo sapiens) (UniProt Q99828)
# Sequence (Q99828 whole entry, looked up): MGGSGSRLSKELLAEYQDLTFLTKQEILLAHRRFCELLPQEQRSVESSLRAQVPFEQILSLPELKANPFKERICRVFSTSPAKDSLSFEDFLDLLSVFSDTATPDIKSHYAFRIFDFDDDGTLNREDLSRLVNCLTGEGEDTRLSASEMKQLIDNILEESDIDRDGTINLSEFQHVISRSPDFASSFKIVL
# Assay: Primary qHTS for Identification of Calcium Integrin Binding Protein 1 (CIB1) Competitor (AID 1508620);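 further: GST tagged CIB1 binding a fluorescein labelled alphaIIb integrin peptide tracer; top concentration of the series differs between compounds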
# Conditions: CIB1-GST / FITC-alphaIIb peptide fluorescence polarization; series mostly up to 114 µM
# Outline: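 CIB1-GST (1 uM final) and compound incubated 15 min at room temperature before adding FITC-alphaIIb peptide tracer (100 nM final). Competition for binding read by fluorescence polarization (ex 480, em 540) after another 15 min at room temperature.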
row,SMILES,Potency
1,Cc1cc(C)n2ncc(C(=O)Nc3ccc(C(F)(F)F)cc3)c2n1,inactive
2,O=C(OCC#CCSc1nnc(-c2cccc3ccccc23)o1)c1ccc(Br)cc1,inactive
3,CC(C)c1ccccc1-c1nc(NCc2ccc(-c3cccnc3)cc2)c2[nH]cnc2n1,inactive
4,N[C@H]1CCN(c2cnc3c(O)ccc(C(=O)O)c3c2)C1,inactive
5,Cc1cn([C@H]2C[C@H](N[S+](=O)([O-])c3ccc4c(c3)OCCO4)[C@@H](CO)O2)c(=O)[nH]c1=O,inactive
6,c1csc(CNc2ccc(N3CCOCC3)cc2)c1,inactive
7,Cc1ccc(OCCn2c(CCNC(=O)c3cc(N)ccc3N)nc3ccccc32)cc1,inactive
8,NC(N)=NCCC[C@H](NC(=O)CNC(=O)c1ccccc1)C(=O)Nc1cc(C(F)(F)F)ccc1Cl,inactive
9,COc1ccc(C2c3ccc4ccccc4c3Oc3ncn(CCN4CCOCC4)c(=N)c32)cc1OC (stereo unspecified),inactive
10,O=c1c(Nc2ccc(Cl)c(Cl)c2)c(Nc2nnc(-c3ccncc3)s2)c1=O,inactive
11,O=[S+]([O-])(c1ccc2c(c1)OCCO2)N1CCN([S+](=O)([O-])c2ccccc2Br)CC1,inactive
12,Cc1cc2c(s1)c1cnn(Cc3ccc(C)c(F)c3F)c(=O)c1n2C,inactive
13,Cc1ccc(OCCn2c(CCNC(=O)c3ccccc3[N+](=O)[O-])nc3ccccc32)cc1,inactive
14,CC(=O)Nc1ccc(-c2c(NC(C)=O)sc3c2CCNC3)cn1,inactive
15,N#CC1=C(Nc2nc3ccccc3o2)OC2=C(C(=O)CCC2)C1c1[nH]ncc1Cl (stereo unspecified),inactive
16,O=C(Cn1cc(CNC(=O)C2CCCCC2)nn1)Nc1cc(C(F)(F)F)ccc1Cl,inactive
